In PubChem BioAssay (NCATS):
The source made the active and inactive calls. Where a call stands in place of a potency, no number is given. Calls follow the shape of the dose curve; as a rule, active = well fitted inhibition curve with a large enough effect; inconclusive = small, poorly fitted or top-dose-only effect; inactive = no such curve, though single readings can be large or run the other way.

Target: Single-stranded DNA cytosine deaminase (Homo sapiens) (UniProt Q9GZX7)
Experiment: Validation qHTS assay for inhibitors of Activation Induced Cytidine Deaminase (AID): AID signal (AID 1347429)
Conditions: Recombinant AID, FRET ssDNA deamination with UDG, fluorescence; series mostly up to 115 µM
Excerpt: Assay Provider (PI) Patricia Gearhart Ph.D. National Institute on Aging National Institute of Health (NIH), Bethesda, MD Assay Provider (PI) Rahul Kohli Ph.D. Perelman School of Medicine University of Pennsylvania, Philadelphia, PA Activation-Induced Deaminase (AID) is a cytosine deaminase which converts cytosine into uracil within stretches of ssDNA. The presence of uracil in DNA initiates a cascade of mutagenic DNA repair to introduce point mutations and DNA double strand breaks. Specific targeting of AID to the immunoglobulin heavy chain loci (Igh) promotes mutagenesis in the antibody variable region for somatic hypermutation (SHM) or switch regions leading to class switch recombination (CSR). However, AID also plays a role in accumulating unnecessary mutations across the genome. Mis-targeting of AID results in the initiation of tumor development and leads to greater drug resistance among cancer cells when continually expressed. To identify an AID inhibitor, a small molecule library will be screened in collaboration with NCATS core facility at NIH. To confirm biological function, inhibitors will be examined in an in vitro murine B-cell activation assay and subsequent secondary validation screens. Top molecules will be further screened to identify inhibitory efficacy against a wild type primary splenocytes assay. Using these approaches, we hope to identify a small molecule with great efficacy and low toxicity for use as a molecular probe to further characterize AID's intricacies, or even as a therapeutic. A FRET based analysis of cytosine deamination, was developed to identify potential inhibitors of AID catalytic activity. This screen has two signal output, Read 1 evaluates the AID inhibition response. The second readout (Read 2) evaluates UDG response and is uses as a counterscreen to exclude false positive inhibitors. Inhibition in AID and inactivity in the UDG signal is the desired outcome for this assay.
PROTOCOL TABLE SEQUENCE No. (e.g., 1, 2, 3, etc.); […] (e.g., Cells, Incubation, Reagent, etc.); VALUE; DESCRIPTION 1a; Reagent; 3 uL; [4/3x] […] 250 nM DJC20 / 250 nM DJC23 [Substrate] 5; Time; 4 hr; incubation at room temperature 6; Reagent; 4 uL; [2x] 250 mM NaOH 7; Time; 15 sec; centrifuge at 1000 rpm 8; Time; 30 min; incubation at room temperature 9a; Detection; fluorescence (Read 1: AID); EnVision (PerkinElmer) plate reader, 540 excitation and 590 emission filters 9b; Detection; fluorescence (Read 2: UDG); EnVision (PerkinElmer) plate reader, 560 excitation and 665 emission filters NOTES (numbers refer to sequence above) 1a; Reagents were dispensed in a medium-binding black solid-bottom Greiner plates (789176F) using a BioRptr liquid dispenser. Dispense 3 uL of [4/3x] 1 uM AID (provided by Kohli lab) and [4/3x] 2 U/mL UDG (NEB M0280L) into columns 1, 2, 5 to 48. 1b; Dispense 3 uL of [4/3x] 2 U/mL UDG into column 3. 1c; Dispense 3 uL of [4/3x] 1 uM AID into column 4. 2a; Compound ([…] [uM] (0.64; 3.2; 16; 80; 400; 2,000; 10,000; 20,000) double pin-transferred (Dip Factor = 2) using the Kalypsys (Wako USA) pintool equipped with a 1536 pinhead for a final concentration range of 7.32 nM - 114 uM. 2b; 10 mM Aurintricarboxylic Acid (Sigma A1895) (ATA, 8-point, n = 2, 1:2.5 dilution in column 2) double pin-transferred (Dip Factor = 2) using the Kalypsys (Wako USA) pintool equipped with a 1536 pinhead for a [final] range of 186 nM - 114 uM. 3; Room temperature incubation. 4; Dispense 1 uL of substrate mixture from the Kohli lab [4x] […] DJC20 and [4x] 250 nM DJC23 into columns 1 to 48 . 5; Room temperature incubation. 6; Dispense 4 uL of substrate mixture [2x] 250 mM NaOH into columns 1 to 48. 7; Centrifugation step to remove bubbles. 8; Room temperature incubation 9a; Fluorescence signal (column label AID) was read using the EnVision plate reader. Excitation filter = 540(8) nm, barcode = 311; Emission filter = 590(20) nm, barcode = 217; Mirror = D555, barcode = 405. […]

Single-stranded DNA cytosine deaminase (Homo sapiens), sequence (Q9GZX7 whole entry, looked up): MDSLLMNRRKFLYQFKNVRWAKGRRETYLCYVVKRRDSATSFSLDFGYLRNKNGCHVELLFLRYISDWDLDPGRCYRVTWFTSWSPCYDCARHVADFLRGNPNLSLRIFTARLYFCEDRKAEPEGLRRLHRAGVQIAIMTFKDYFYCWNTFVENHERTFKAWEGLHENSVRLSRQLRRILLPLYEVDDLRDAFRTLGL

| SMILES | Potency |
| --- | --- |
| CCCCCC(O)c1cccc(OCc2ccc3ccccc3n2)c1 (stereo not given) | inactive |
| CCC1C(=O)OCC1Cc1cncn1C (stereo not given) | inactive |
| O=C(O)c1cc([N+](=O)[O-])ccc1NCCCc1ccccc1 | inactive |
| CCOC(=O)C1=C(C)NC(C)=C(C(=O)OCC)C1c1c(F)c(F)c(F)c(F)c1F | inactive |
| NC(=S)c1ccc[n+]([C@@H]2O[C@@H](COP(=O)([O-])OP(=O)(O)OC[C@H]3O[C@@H](n4cnc5c(N)ncnc54)[C@H](OP(=O)(O)O)[C@@H]3O)C(O)C2O)c1 (stereo not given in full) | inactive |
| CCNC(=O)[C@H]1O[C@@H](n2cnc3c(N)nc(NCCc4ccc(CCC(=O)O)cc4)nc32)[C@H](O)[C@@H]1O | inactive |
| Nc1ncnc2c1c(I)cn2[C@@H]1C[C@H](N)[C@@H](O)[C@H]1O | inactive |
| N#C/C(=C\c1ccc(O)c(O)c1)C(=O)NCc1ccccc1 | inactive |
| CN1CCc2cc(O)c(O)cc2C(c2ccccc2)C1 (stereo not given) | inactive |
| COc1ccc2c(c1)CCC1C2CC[C@@]2(C)C1CC[C@@H]2NCCCCCCN1C(=O)CCC1=O (stereo not given in full) | inactive |
| Nc1nc(SCc2ccc([N+](=O)[O-])cc2)c2ncn([C@@H]3O[C@H](CO)[C@@H](O)[C@H]3O)c2n1 | inactive |
| C#CCN1C(C)=C(C(=O)OC)C(c2cccc([N+](=O)[O-])c2)C(C(=O)OCC)=C1C (stereo not given) | inactive |
| Cc1cc(NC2CCCCC2)nc(-n2nc(C)cc2C)n1 | inactive |
| NO | inactive |
| Cn1cc(C2=C(c3ccc(Cl)cc3Cl)C(=O)NC2=O)c2ccccc21 | inactive |
| CNC(=O)[C@H]1O[C@@H](n2cnc3c(NCc4ccc(N)cc4)ncnc32)[C@H](O)[C@@H]1O | inactive |
| Cc1cc2c(cc1Cl)N(C(=O)Nc1ccc(Oc3cccnc3C)nc1)CC2 | inactive |
| COc1ccccc1CNCCCCCCNCCCCCCCCNCCCCCCNCc1ccccc1OC | inactive |
| Nc1nc(Cl)nc2c1ncn2[C@@H]1O[C@H](COP(=O)(O)OP(=O)(O)OP(=O)(O)O)[C@@H](O)[C@H]1O | inactive |
| CN1C2CCC1CC(OC(=O)C(O)c1ccccc1)C2 (stereo not given) | inactive |

| SMILES | Potency |
| --- | --- |
| Cc1ccc(C(=O)O[C@H](C(=O)O)[C@@H](OC(=O)c2ccc(C)cc2)C(=O)O)cc1 (tested in a mixture with another compound) | inactive |
| N=c1ccn2c(n1)O[C@H]1[C@H](O)[C@@H](CO)O[C@H]12 | inactive |
| CC1OC1P(=O)(O)O (stereo not given) | inactive |
| O=C(O)[C@@H]1C[C@@H](C(=O)O)N1 | inactive |
| O=C(O)/C=C/C(O)c1ccc(Cl)cc1 (stereo not given) | inactive |
| COc1cc(C(O)CO)ccc1OS(=O)(=O)O (stereo not given) | inactive |
| CC12C(=O)OC(=O)C1(C)C1CCC2O1 (stereo not given) | inactive |
| Oc1cc(O)cc(/C=C/c2ccc(O)c(O)c2)c1 | inactive |
| Cc1nc2sccn2c(=O)c1CCN1CCC(=C(c2ccccc2)c2ccc(F)cc2)CC1 | inactive |
| CC(C)(C)c1ccc(S(=O)(=O)/C=C/C#N)cc1 | inactive |
| N[C@@H](CC(=O)O)C(=O)O | inactive |
| CC(C)(C=O)Cc1cc(C(C)(C)C)c(O)c(C(C)(C)C)c1 | inactive |
| NCCCS(=O)(=O)O | inactive |
| CC1CN(S(=O)(=O)c2cccc3cnccc23)CCN1 (stereo not given) | inactive |
| CCN(CC)c1ncnc2c1ncn2[C@@H]1O[C@H](COP(=O)(O)OP(=O)(O)C(Br)(Br)P(=O)(O)O)[C@@H](O)[C@H]1O | inactive |
| COc1cccc(C(=O)NCCN2CCN(c3ccc(Cl)cc3)CC2)c1 | inactive |
| C[N+](C)(C)CC(=O)[O-] | inactive |
| COc1ccccc1N1CCN(CCCCNS(=O)(=O)c2cccc3c(N(C)C)cccc23)CC1 | inactive |
| NCCCCC(=O)O | inactive |
| O=C(O)CC1CC(c2ccccc2)=NO1 (stereo not given) | inactive |
